Source: article PMC5540273 (PLoS ONE, 2017)

Tests used:
Settings in all cases: concentration: 1 μM, replicates: in singlicate; n = 1
STK36 = system: STK36
STK39 = system: STK39
SYK = system: SYK
SgK110 = system: SgK110
TAK1 = system: T1, TAK1
T1 construct: gene MAP3K7

TAOK1 = system: TAOK1
TAOK2 = system: TAOK2
TAOK3 = system: TAOK3
TBK1 = system: TBK1
TEC = system: TEC
TESK1 = system: TESK1
TGFBR1 = system: TGFBR1
TGFBR2 = system: TGFBR2
TIE1 = system: TIE1
TIE2 = system: T2, TIE2
T2 construct: gene TEK

TLK1 = system: TLK1
TLK2 = system: TLK2
TNIK = system: TNIK
TNK1 = system: TNK1
TNK2 = system: TNK2
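Also: KINOMEscan kinase panel screen.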

Structure (SMILES) | %Inh (STK36) [%] | %Inh (STK39) [%] | %Inh (SYK) [%] | %Inh (SgK110) [%] | %Inh (TAK1) [%] | %Inh (TAOK1) [%] | %Inh (TAOK2) [%] | %Inh (TAOK3) [%] | %Inh (TBK1) [%] | %Inh (TEC) [%] | %Inh (TESK1) [%] | %Inh (TGFBR1) [%] | %Inh (TGFBR2) [%] | %Inh (TIE1) [%] | %Inh (TIE2) [%] | %Inh (TLK1) [%] | %Inh (TLK2) [%] | %Inh (TNIK) [%] | %Inh (TNK1) [%] | %Inh (TNK2) [%]
Nc1cccc(-c2ccc3c(N)n[nH]c3c2)c1 [GSK2193613] | 0 | 0 | 22 | 0 | 0 | 69 | 4 | 29 | 0 | 0 | 29 | 0 | 0 | 6 | 0 | 3 | 0 | 93.2 | 0 | 13
CCOc1nccc(-c2c(-c3ccc(F)cc3)ncn2C2CCNCC2)n1 [SB-249175] | 24 | 74 | 32 | 0 | 34 | 100 | 0 | 73 | 23 | 10 | 12 | 19 | 11 | 23 | 19 | 0 | 15 | 49 | 21 | 0
COc1cc(Nc2nccc(N3CCC(NC(=O)Nc4ccc5c(c4)OCO5)C3)n2)cc(OC)c1OC (centres unmarked) [GSK1379766] | 0 | 9 | 39 | 0 | 0 | 0 | 0 | 0 | 33 | 6 | 22 | 22 | 0 | 42 | 0 | 0 | 0 | 0 | 20 | 9
Nc1ncnc2scc(-c3ccc(NC(=O)Cc4cc(F)ccc4F)cc3)c12.O=C(O)C(F)(F)F [SB-731254-M] | 0 | 8 | 0 | 11 | 22 | 11 | 3 | 0 | 30 | 1 | 51 | 4 | 20 | 98.7 | 77 | 11 | 1 | 27 | 44 | 2
Cc1ccc(C)c(NC(=O)Nc2ccc(C)c(-c3ccc(C(=O)Nc4ccncc4)cc3)c2)c1 [GSK1398473] | 2 | 5 | 17 | 20 | 0 | 0 | 0 | 0 | 2 | 5 | 20 | 11 | 0 | 0 | 0 | 0 | 0 | 0 | 7 | 36
Cc1cc(-c2ccnc(Nc3cccc(C#N)c3)n2)cc(C)c1O [GSK1440913] | 38 | 8 | 83 | 0 | 54 | 77 | 22 | 42 | 35 | 19 | 47 | 0 | 0 | 74 | 0 | 16 | 0 | 68 | 0 | 18
Cc1ccccc1CC(=O)N1CCc2cc(-c3cn(C)c4ncnc(N)c34)ccc21 [GSK2603346] | 0 | 13 | 0 | 0 | 6 | 0 | 0 | 0 | 5 | 0 | 45 | 0 | 3 | 87 | 48 | 0 | 0 | 0 | 0 | 27
Cc1ccc(O)cc1Nc1ccnc2ccc(C(C)(C)C)cc12 [GW856805] | 0 | 43 | 24 | 0 | 57 | 35 | 13 | 28 | 27 | 31 | 0 | 8 | 93.2 | 38 | 39 | 0 | 31 | 0 | 69 | 13
Fc1cc(Cl)ccc1Nc1ccnc2cc(-c3ccc(CN4CCSCC4)o3)ccc12 [GW560106] | 0 | 4 | 51 | 0 | 0 | 0 | 0 | 0 | 6 | 0 | 17 | 0 | 71 | 1 | 6 | 0 | 0 | 47 | 87 | 75
Cn1cc(-c2cnc(N)c3c(-c4ccc5c(c4)CCN5C(=O)Cc4ccccc4)csc23)cn1 [GSK2593074] | 0 | 0 | 16 | 8 | 33 | 0 | 0 | 0 | 23 | 14 | 53 | 6 | 4 | 84 | 84 | 31 | 5 | 8 | 19 | 62
